Source: PubChem (several laboratories)
Sampled rows, rich in hits. Any-hit rate of the full collection: about 4%.
Mtb betalactam – beta-lactam sensitization of Mtb H37Rv, H37Rv; M. tuberculosis H37Rv growth with meropenem, percent inhibition; inhibition, % at 25 µM; hit rate 0.27% among 330,000; AID 434955, 2010;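 note: growth measured after seven days incubation then overnight dye step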
RecA intein inh – Mtb RecA intein splicing inhibitors, primary screen, biochemical, fluorescence, HTS; cell-free RecA intein splicing; inhibition, % (no concentration beside the values); hit rate 0.75% among 290,000; AID 2221, 2009; in the data active = inhibition above about 30%
Mtb UGM inh – M. tuberculosis UGM enzyme inhibitors, primary screen, biochemical, fluorescence polarization, single point; hit rate 0.06% among 320,000; inhibition, % at 10 µM; purified UGM, fluorescence polarization probe displacement; UDP-galactopyranose mutase (Mycobacterium tuberculosis (strain ATCC 25618 / H37Rv)), …; in the data active = inhibition above about 10%, passing the limit was not always enough
Target sequence (P9WIQ1 whole entry, looked up): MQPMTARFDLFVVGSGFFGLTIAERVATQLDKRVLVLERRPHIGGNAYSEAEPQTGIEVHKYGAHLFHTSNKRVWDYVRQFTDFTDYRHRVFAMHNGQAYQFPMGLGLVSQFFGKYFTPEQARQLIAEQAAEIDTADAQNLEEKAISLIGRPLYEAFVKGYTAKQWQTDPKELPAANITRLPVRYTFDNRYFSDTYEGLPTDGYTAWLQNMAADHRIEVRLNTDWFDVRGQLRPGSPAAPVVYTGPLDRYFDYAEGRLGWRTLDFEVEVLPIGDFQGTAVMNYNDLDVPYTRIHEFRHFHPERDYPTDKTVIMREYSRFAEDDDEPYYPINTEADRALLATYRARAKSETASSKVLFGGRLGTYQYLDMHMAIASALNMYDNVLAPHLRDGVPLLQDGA
Rv3671c inh – Rv3671c serine protease inhibitors, primary screen, biochemical, fluorescence polarization, M. tuberculosis H37Rv; hit rate 0.048% among 320,000; inhibition, % at 5.96 µM; P9WHR9; AID 2606, 2010; in the data active = inhibition above about 38%;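 note: extracellular domain of Rv3671c used as enzyme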
FBA Mtb inh – Mtb FBA enzyme inhibitors, primary screen, biochemical, fluorescence, strain H37Rv; Fructose-bisphosphate aldolase (Mycobacterium tuberculosis (strain ATCC 25618 / H37Rv)), …; hit rate 2.3% among 360,000; inhibition, % at 1 µM; purified M. tuberculosis FBA, fluorescence read-out; in the data active = inhibition above about 27%
GDH-TPI counter-1 – GDH-TPI coupling enzyme inhibitors, primary screen, artefact control for M. tuberculosis FBA inhibitor project, biochemical, absorbance, full deck; AID 588335, 2011; GDH-TPI coupled enzyme counterscreen, NADH absorbance; hit rate 1.2% among 360,000; inhibition, % at 4.8 µM; in the data active = inhibition above about 30%
Mtb FBA confirm – M. tuberculosis aldolase blockers, biochemical, fluorescence, strain H37Rv, confirmation; shares compounds with FBA Mtb inh; purified M. tuberculosis FBA, fluorescence read-out; inhibition, % at 1 µM; hit rate 78% among 5,600; AID 651616, 2012; in the data active = inhibition above about 27%
GDH-TPI counter-2 – GDH-TPI coupling enzyme inhibitors, artefact control for M. tuberculosis FBA inhibitor project, biochemical, fluorescence, high throughput; inhibition, % at 1 µM; GDH-TPI coupled enzyme counterscreen; shares compounds with FBA Mtb inh; hit rate 81% among 5,600; in the data active = inhibition above about 10%
GDH-TPI dose – GDH-TPI coupling enzyme inhibitors, dose response, artefact control for M. tuberculosis FBA inhibitor project, biochemical, fluorescence, IC50. shares compounds with FBA Mtb inh. GDH-TPI coupled enzyme assay, artifact counterscreen. IC50, µM. hit rate 79% among 170. AID 652145, 2013
Numbers stand for hits; . = inactive; / = not tested or not shown; + = active, no number; ! = not active in a repeat. Unless noted, the rule behind the calls is not given here.

SMILES	Mtb betalactam	RecA intein inh	Mtb UGM inh	Rv3671c inh	FBA Mtb inh	GDH-TPI counter-1	Mtb FBA confirm	GDH-TPI counter-2	others
COc1ccc(-c2oc3ccccc3c2C(=O)Oc2ccccc2)cc1	.	.	.	.	91	.	29	27
CCC1(C)Cc2c(sc3[nH]c(=O)[nH]c(=O)c23)CS1 (configuration not stated)	.	.	.	.	80	.	72	61
COc1ccc(NC(=O)NNC(=O)c2ccc3ccccc3c2O)c(OC)c1	.	.	.	.	40	.	52	44
O=C(NCCCN1CCOCC1)c1cc2c(=O)[nH]c3ccccc3c2s1	.	.	.	.	88	.	36	24
COc1ccc(S(=O)(=O)N(C)c2ccc(C(=O)Nc3c(C)n(C)n(-c4ccccc4)c3=O)cc2)cc1	.	.	.	.	.	.	/	/
Cc1ccc(Cn2c(=N)n(CC(=O)c3ccccc3)c3ccccc32)cc1	.	.	.	.	.	.	/	/
O=C(Nc1ccc(Cl)cn1)c1cc(S(=O)(=O)N2CCCCC2)ccc1Cl	.	.	.	.	77	.	.	.
CCC(C)Sc1cc(C)c(C#N)c2nc3ccccc3n12 (configuration not stated)	.	.	.	.	.	.	/	/
COc1ccccc1NC(=O)COC(=O)CCc1ccc(S(=O)(=O)N2CCOCC2)cc1	.	/	.	.	31	.	162	134
CCCc1cc(=O)n2[nH]cc(-c3ccc(Cl)cc3)c2n1	.	.	.	/	54	.	.	.
OC(c1cccc(Cl)c1)c1ncc(-c2cccc(C(F)(F)F)c2)[nH]1 (configuration not stated)	/	/	/	/	.	.	/	/
CCCCn1nc2cc(C(=O)N[C@H](C)C3CCCCC3)ccc2c1OCC	.	.	.	.	53	.	45	39
O=C(OCC(=O)N(Cc1ccccc1)Cc1ccccc1)c1ccccc1NCCO	.	.	.	.	95	.	.	.
Cc1cccn2c(=O)c3cc(C(=O)NCC(C)C)sc3nc12	.	.	.	.	.	.	/	/
CC1(C)Cc2c(c(N3CCCC3)nc3sc(C(=O)Nc4ccccc4)c(N)c23)CO1	.	.	.	.	34	.	+	+
CN(C)CCCNC(=O)C[C@H]1C[C@H](C(=O)N2CCCCC2)[C@@]2(C)c3[nH]c4cc(-c5ccco5)ccc4c3CCN2C1=O	/	/	/	/	33.8	.	40.6	34.4
C[C@@H](NC(=O)c1cc2c([nH]c3ccccc32)c(-c2ccccc2)n1)C(=O)O	.	.	.	.	29	.	71	61
CC1(C)CC(=O)c2cc(OCC(=O)N3CCN(c4ccccc4F)CC3)ccc2O1	.	.	.	.	.	.	/	/
CCCCC(CC)Cn1c(N)c(C#N)c2nc3ccccc3nc21 (configuration not stated)	.	.	.	.	50.1	.	.	.
CC(C)(C)NC(=O)C[C@H]1C[C@H](C(=O)N2CCOCC2)[C@@]2(C)c3[nH]c4cc(-c5ccco5)ccc4c3CCN2C1=O	/	/	/	/	31	.	50	45
O=C(O)/C=C/c1cn(-c2ccccc2)nc1-c1cc2ccccc2o1	.	.	.	.	91	.	+	157
CC1CCc2nc(/C(C#N)=C/c3ccncc3)sc2C1 (configuration not stated)	.	.	.	.	28	.	.	.
O=c1[nH]c2cc3c(cc2cc1C(c1nnnn1Cc1ccccc1)N1CCN2CCCC2C1)OCCO3 (configuration not stated)	.	.	/	.	34.8	.	+	134.4
C=CCc1c(OC)ccc2ccc(=O)oc12	.	.	.	.	55	.	124	105
O=C(OCC(=O)N1CCCc2ccccc21)c1ccccc1NCCO	.	.	.	.	99	.	148	140
SMILES	Mtb betalactam	RecA intein inh	Mtb UGM inh	Rv3671c inh	FBA Mtb inh	GDH-TPI counter-1	Mtb FBA confirm	GDH-TPI counter-2	others
Cc1cccc(C)c1N1C(=O)C(Cl)=C(N2CCCC2)C1=O	.	.	.	.	.	.	/	/
S=c1[nH]nc(-c2c[nH]c3ccccc23)o1	.	.	.	.	50.0	.	.	.
COc1ccccc1NC(=O)N1CCCC1C(=O)Nc1ccc2c(c1)OCO2 (configuration not stated)	.	.	.	.	28	.	99	86
O=C(CN1CCCCCC1)NCC1CCCO1 (configuration not stated)	.	.	.	.	97	.	80	73
CC(C)n1c(O)c(/C=C2\C=NN=C2c2ccccc2)sc1=S	.	.	.	.	56	.	199	135
CCc1nnc(NC(=O)C2CCN(S(=O)(=O)c3ccc(C)cc3)CC2)s1	.	.	.	.	.	.	/	/
COc1ccccc1C(=O)Nc1ccc(OCC(=O)N2CC(C)CC(C)C2)cc1 (configuration not stated)	.	/	.	.	.	.	/	/
COc1ccc(CCNc2oc(-c3ccco3)nc2C#N)cc1	.	.	.	.	54	.	145	133
COc1ccc2oc(C)c(C(N)=O)c2c1	.	.	.	.	.	.	/	/
CSCC[C@H](NC(=O)c1cc2c([nH]c3ccccc32)c(-c2ccccc2)n1)C(=O)O	.	.	.	.	47	.	.	15
COc1ccc(NC(=O)C2(C)Cc3c(-c4ccc(NC(C)=O)cc4)ccnc3O2)cc1 (configuration not stated)	/	/	/	/	.	.	/	/
Cc1cccc(NC(=O)C(C)OC(=O)CNC(=O)C2CCCCC2)c1 (configuration not stated)	/	/	/	/	.	.	/	/
N=C(N)n1c(N)nc2ccccc2c1=O	.	.	.	.	59.3	.	.	11.1
O=C(CNC(=O)c1ccccc1F)Nc1ccccc1C(F)(F)F	.	.	.	.	.	.	/	/
O=C(Nc1ccc2c(c1)C(=O)NC2=O)c1ccccc1	.	.	.	.	41	.	198	123
NC(=S)N=Nc1c(O)[nH]c2ccccc12	.	.	/	.	.	.	/	/
COC(=O)C(Cc1ccccc1)NC(=O)CCC(=O)NC(C)CCc1ccccc1 (configuration not stated)	.	.	.	.	.	.	/	/
COc1ccc(NC(=O)CN2CCC(NC(=O)c3ccco3)CC2)c([N+](=O)[O-])c1	.	.	.	.	.	.	/	/
Cc1ccsc1C(=O)NNC(=O)c1ccncc1	/	/	/	/	.	.	/	/
